# Results taken from PubChem BioAssay (Tox21).
# Unmarked numbers belong to inactive results. Records with an inconclusive call do not appear. Entries that show only a call come without a potency. Activity calls are given as the source filed them. Unless noted, the call rests on the fitted dose curve; in most records, active means well fitted curve in the direction sought with a large enough effect in the repeat runs; inconclusive means weak or mixed curves; inactive means no such curve, though single readings can be large; an effect the other way counts as inactive or inconclusive.
# Legend:
# [1] = A CellTox Green Cytotoxicity Assay to monitor cytotoxicity in HEK293 cells - 32 hour (AID 1224881); further: nearly all actives have a fitted effect of over 40% in size; further: potency means the concentration at half of the fitted maximal effect
# Method in brief: (§1)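 Fluorescence intensity, read at 0, 8, 16, 24, 32 and 40 h of compound treatment, reflected dye binding to DNA of dead HEK293 cells; compounds (23 nL, DMSO) were added 5 h after plating cells with reagent.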
# [2] = A CellTox Green Cytotoxicity Assay to monitor cytotoxicity in HepG2 cells - 0 hour (AID 1224882); further: nearly all actives have a fitted effect of over 35% in size
# Method in brief: (§2)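 Using 1536-well format, dye-containing HepG2 suspension was seeded, allowed 5 h at 37 C/5% CO2, dosed by pintool with compounds, positive and negative controls, and imaged for fluorescence across 40 h.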
# [3] = A CellTox Green Cytotoxicity Assay to monitor cytotoxicity in HepG2 cells - 32 hour (AID 1224883); further: nearly all actives have a fitted effect of over 50% in size; further: potency means the concentration at half of the fitted maximal effect
# Method in brief: as §2
# [4] = A CellTox Green Cytotoxicity Assay to monitor cytotoxicity in HEK293 cells - 8 hour (AID 1224884); further: nearly all actives have a fitted effect of over 35% in size; further: potency means the concentration at half of the fitted maximal effect
# Method in brief: as §1
# [5] = qHTS RealTime-Glo MT Cell Viability Assay in HEK293 cells - 24 hour (AID 1224886); further: nearly all actives have a fitted effect of over 50% in size; further: potency means the concentration at half of the fitted maximal effect
# Method in brief: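 Viability tracked continuously by luminescence as live cells reduce a prosubstrate for NanoLuc; HEK293 cells preincubated 5 h, compound-treated at 37 C, and read at 0, 8, 16, 24, 32 and 40 h.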
# [6] = qHTS RealTime-Glo MT Cell Viability Assay in HEK293 cells - 8 hour (AID 1224887); further: top concentration of the series differs between compounds; nearly all actives have a fitted effect of over 50% in size
# Method in brief: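 Viable HEK293 cells reduce a cell-permeant prosubstrate; the product diffuses out and is consumed by NanoLuc in the medium to give light. Compounds went in after a 5 h incubation and plates were read over the treatment course.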
# [7] = A CellTox Green Cytotoxicity Assay to monitor cytotoxicity in HEK293 cells - 16 hour (AID 1224888); further: nearly all actives have a fitted effect of over 35% in size; further: potency means the concentration at half of the fitted maximal effect
# Method in brief: as §1
# [8] = qHTS RealTime-Glo MT Cell Viability Assay in HepG2 cells - 0 hour (AID 1224889); further: nearly all actives have a fitted effect of over 50% in size; further: potency means the concentration at half of the fitted maximal effect
# Method in brief: (§3)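 Viability was tracked continuously by NanoLuc luminescence from prosubstrate reduced by living HepG2 cells, at successive time points over 40 h of compound exposure. Cells with reagent were preincubated 5 h at 37 °C before compound addition.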
# [9] = A CellTox Green Cytotoxicity Assay to monitor cytotoxicity in HepG2 cells - 8 hour (AID 1224890); further: nearly all actives have a fitted effect of over 45% in size; further: potency means the concentration at half of the fitted maximal effect
# Method in brief: as §2
# [10] = qHTS assay to identify small molecule antagonists of the estrogen receptor alpha (ER-alpha) signaling pathway using the BG1 cell line in the presence of 0.1 nM 17-beta-estradiol - cell viability counter screen (AID 1259241); further: nearly all actives have a fitted effect of over 40% in size
# Method in brief: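 Viability in VM7Luc4E2 cells after 22 hr compound exposure under 0.1 nM 17beta-estradiol stimulation, by CellTiter-Fluor.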
# [11] = qHTS assay to identify small molecule antagonists of the androgen receptor (AR) signaling pathway using the MDA cell line in the presence of 0.5 nM R1881 - cell viability counter screen (AID 1259242); further: nearly all actives have a fitted effect of over 45% in size; further: potency means the concentration at half of the fitted maximal effect
# Method in brief: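 Viability of MDA-kb2 cells was multiplexed with the luciferase AR readout; after 16 hr with compounds and R1881 at 0.5 nM final, CellTiter-Fluor fluorescence was recorded.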
# [12] = molecular target: Androgen receptor (Homo sapiens) (UniProt P10275); test: qHTS assay to identify small molecule antagonists of the androgen receptor (AR) signaling pathway using the MDA cell line in the presence of 0.5 nM R1881 (AID 1259243); further: nearly all actives have a fitted effect of over 50% in size; further: potency means the concentration at half of the fitted maximal effect
# Method in brief: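 Reporter cells cultured without CO2 receive test chemicals, then 0.5 nM R1881 final; after 16 hr at 37C, ONE-Glo is added and light output recorded.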
# [13] = molecular target: Estrogen receptor (Homo sapiens) (UniProt P03372); test: qHTS assay to identify small molecule antagonists of the estrogen receptor alpha (ER-alpha) signaling pathway using the BG1 cell line in the presence of 0.1 nM 17-beta-estradiol (AID 1259244); further: nearly all actives have a fitted effect of over 50% in size; further: potency means the concentration at half of the fitted maximal effect
# Method in brief: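 Estradiol at 0.1 nM (final) stimulates the endogenous ER-alpha of VM7Luc4E2 cells carrying an ERE-driven luciferase; compounds are co-incubated 22 h at 37C and luciferase output quantified by luminescence.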
# [14] = qHTS assay to identify small molecule HDAC inhibitors (AID 1259364);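 further: wild-type HCT-116 cells with endogenous class I/II HDAC activity; top concentration of the series differs between compounds; nearly all actives have a fitted effect of over 45% in size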
# Method in brief: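 Read-out: luminescence of HDAC-Glo I/II reagent, 30 min RT, reflecting class I/II deacetylase activity in whole HCT-116 cells pre-exposed 2 h to DMSO-dissolved compounds.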
# [15] = qHTS assay to identify small molecule HDAC inhibitors - cell viability counter screen (AID 1259365)
# Method in brief: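 Cytotoxicity was gauged in wild-type HCT-116 cells after a brief 2hr treatment with DMSO-dissolved compounds at 37C and 5% CO2, using CellTiter-Glo luminescence developed for 30min at room temperature.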
# [16] = qHTS assay to identify small molecule agonists of the sonic hedgehog signaling (Shh) pathway - cell viability counter screen (AID 1259366); further: nearly all actives have a fitted effect of over 50% in size; further: potency means the concentration at half of the fitted maximal effect
# Method in brief: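 Stable Gli1-Luc NIH/3T3 clone, 2,000 cells/well. Compound exposure 24hr at 37C. Read-out: CellTiter-Fluor fluorescence.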
# [17] = qHTS assay to identify small molecule antagonists of the sonic hedgehog signaling (Shh) pathway - cell viability counter screen (AID 1259367); further: nearly all actives have a fitted effect of over 55% in size; further: potency means the concentration at half of the fitted maximal effect
# Method in brief: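 Using CellTiter-Fluor, viability of Gli1-Luc reporter 3T3 cells is read by fluorescence in the wells used for the Shh luciferase assay. Treatment lasts 23 hr with conditioned medium, then reagent 1 hr at 37C.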
# [18] = qHTS assay to identify small molecule agonists of the sonic hedgehog signaling (Shh) pathway (AID 1259368; calls by dose curve;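 further: NIH/3T3-derived 3T3Gli1-Luc cells carrying a stable Gli1-driven firefly luciferase reporter; series mostly up to about 92 µM; nearly all actives have a fitted effect of over 15% in size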)
# Method in brief: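 A Gli1 transcriptional response element controlled firefly luciferase in 3T3Gli1-Luc cells. Compounds and a positive control were added 4 hr after plating, and cells were incubated a further 24 hr at 37 C before luminescence detection.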
# [19] = qHTS RealTime-Glo MT Cell Viability Assay in HepG2 cells - 16 hour (AID 1224885); further: nearly all actives have a fitted effect of over 50% in size
# Method in brief: as §3
# [20] = qHTS assay to identify small molecule phospholipidosis (PLD) inducers (AID 1259344; active means well fitted curve in the direction sought with a large enough effect; an effect the other way counts as inactive or inconclusive)
# Method in brief: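 Fluorescent phospholipid staining (LipidTOX Red) measured by automated microscopy in fixed HepG2 cells after 24 h treatment; nuclei counterstained with Hoechst 33342; amiodarone as reference inducer.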
# Sequence of Estrogen receptor (Homo sapiens) (P03372 whole entry, looked up): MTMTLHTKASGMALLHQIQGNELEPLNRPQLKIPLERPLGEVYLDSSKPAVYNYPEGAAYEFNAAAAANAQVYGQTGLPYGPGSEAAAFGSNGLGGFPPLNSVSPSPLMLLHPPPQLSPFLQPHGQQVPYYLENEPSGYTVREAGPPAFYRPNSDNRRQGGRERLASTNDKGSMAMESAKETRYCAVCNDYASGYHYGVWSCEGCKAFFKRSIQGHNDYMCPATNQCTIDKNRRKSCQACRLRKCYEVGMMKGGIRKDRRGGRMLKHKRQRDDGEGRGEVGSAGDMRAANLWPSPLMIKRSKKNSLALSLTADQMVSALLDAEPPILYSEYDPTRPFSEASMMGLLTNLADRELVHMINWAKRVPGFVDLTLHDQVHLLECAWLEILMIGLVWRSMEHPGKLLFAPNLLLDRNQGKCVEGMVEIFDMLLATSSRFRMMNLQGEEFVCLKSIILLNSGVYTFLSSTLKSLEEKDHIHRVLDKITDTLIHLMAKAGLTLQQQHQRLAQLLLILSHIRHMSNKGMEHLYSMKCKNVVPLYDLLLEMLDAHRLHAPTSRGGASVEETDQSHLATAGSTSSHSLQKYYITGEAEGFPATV
# Sequence of Androgen receptor (Homo sapiens) (P10275 whole entry, looked up): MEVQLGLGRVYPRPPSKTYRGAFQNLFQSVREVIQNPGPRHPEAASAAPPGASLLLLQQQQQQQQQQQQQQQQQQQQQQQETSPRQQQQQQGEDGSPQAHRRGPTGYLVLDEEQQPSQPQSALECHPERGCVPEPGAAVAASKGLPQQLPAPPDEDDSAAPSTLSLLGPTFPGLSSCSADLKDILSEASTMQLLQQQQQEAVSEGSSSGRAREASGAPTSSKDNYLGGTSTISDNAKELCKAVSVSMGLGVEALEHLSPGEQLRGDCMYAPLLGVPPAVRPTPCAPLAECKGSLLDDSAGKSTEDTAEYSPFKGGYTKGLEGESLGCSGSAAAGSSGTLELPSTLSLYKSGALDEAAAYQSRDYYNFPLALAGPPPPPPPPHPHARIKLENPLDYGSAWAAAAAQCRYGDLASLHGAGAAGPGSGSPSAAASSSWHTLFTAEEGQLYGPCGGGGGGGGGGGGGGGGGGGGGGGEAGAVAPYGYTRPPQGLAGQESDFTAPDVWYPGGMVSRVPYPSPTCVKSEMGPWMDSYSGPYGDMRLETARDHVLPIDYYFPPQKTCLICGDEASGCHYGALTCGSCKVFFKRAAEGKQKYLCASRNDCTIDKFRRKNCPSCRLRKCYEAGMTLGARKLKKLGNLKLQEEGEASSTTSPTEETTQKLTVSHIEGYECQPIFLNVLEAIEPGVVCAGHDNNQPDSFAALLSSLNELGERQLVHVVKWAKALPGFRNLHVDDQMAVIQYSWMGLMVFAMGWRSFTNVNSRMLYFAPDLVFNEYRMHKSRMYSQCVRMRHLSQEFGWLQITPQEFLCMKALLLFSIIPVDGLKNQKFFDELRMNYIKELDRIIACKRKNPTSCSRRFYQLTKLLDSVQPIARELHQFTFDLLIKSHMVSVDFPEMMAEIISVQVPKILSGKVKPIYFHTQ
SMILES,Potency [1],Potency [2],Potency [3],Potency [4],Potency [5],Potency [6],Potency [7],Potency [8],Potency [9],Potency [10],Potency [11],Potency [12],Potency [13],Potency [14],Potency [15],Potency [16],Potency [17],Potency [18],Potency [19],Potency [20]
COP(=O)(CCC(=O)NCO)OC,inactive,inactive,inactive,inactive,inactive,inactive,inactive,inactive,inactive,inactive,inactive,inactive,inactive,inactive,inactive,inactive,inactive,inactive,–,–
O=c1c(C2CC(c3ccc(-c4ccc(Br)cc4)cc3)Cc3ccccc32)c(O)sc2ccccc12 (stereo not drawn),inactive,inactive,inactive,inactive,inactive,inactive,inactive,6.74 µM (active),inactive,inactive,inactive,–,13.3 µM (active),inactive,inactive,inactive,inactive,inactive,–,–
Cc1cc(SCc2sc(-c3ccc(C(F)(F)F)c(F)c3)nc2C)ccc1OCC(=O)O,inactive,inactive,inactive,inactive,–,inactive,inactive,inactive,inactive,inactive,inactive,–,inactive,–,inactive,43.3 µM (active),30.6 µM (active),–,inactive,–
Cc1c(Cl)c(=O)oc2cc(OP(=O)(OCCCl)OCCCl)ccc12,inactive,inactive,inactive,inactive,–,–,inactive,inactive,inactive,inactive,inactive,–,inactive,–,inactive,–,inactive,inactive,inactive,inactive
CCCCCCCCCCCCCCCCCCn1cc[n+](C)c1,19.4 µM (active),inactive,19.4 µM (active),24.4 µM (active),15.4 µM (active),inactive,27.4 µM (active),inactive,38.7 µM (active),–,34.2 µM (active),3.83 µM (active),15.3 µM (active),inactive,inactive,30.5 µM (active),30.5 µM (active),inactive,–,–
CC[C@H]1C[C@@H]2C[C@H]3c4[nH]c5ccc(OC)cc5c4CCN(C2)[C@@H]13,inactive,inactive,54 µM (active),inactive,–,inactive,inactive,inactive,inactive,–,–,60.1 µM (active),–,inactive,inactive,53.5 µM (active),60.1 µM (active),inactive,inactive,inactive
c1cc[c]([Sb]([c]2ccccc2)[c]2ccccc2)cc1,inactive,inactive,inactive,inactive,–,inactive,inactive,inactive,inactive,inactive,inactive,–,–,inactive,inactive,–,inactive,inactive,inactive,–
